Hit rate of the full screen: of about 220,000 compounds, about 300 (0.14%) were called active.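 Rule for the calls: active = inhibition of at least 40%; inactive = inhibition below 40%.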 The sample as a whole holds a higher share of actives than the screen did.
target: Coagulation factor XI (Homo sapiens) (UniProt P03951); assay: human FXIa protease inhibitors, primary screen, biochemical, 1536-well (AID 798); conditions: purified FXIa, Boc-Glu-Ala-Arg-AMC fluorogenic substrate; at 5 µM; hits give high values;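 note: fluorescence of freed AMC excited at 355 nm; 0% = enzyme without compound and 100% = no enzyme blank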
Sequence (P03951 19-387 limits assumed): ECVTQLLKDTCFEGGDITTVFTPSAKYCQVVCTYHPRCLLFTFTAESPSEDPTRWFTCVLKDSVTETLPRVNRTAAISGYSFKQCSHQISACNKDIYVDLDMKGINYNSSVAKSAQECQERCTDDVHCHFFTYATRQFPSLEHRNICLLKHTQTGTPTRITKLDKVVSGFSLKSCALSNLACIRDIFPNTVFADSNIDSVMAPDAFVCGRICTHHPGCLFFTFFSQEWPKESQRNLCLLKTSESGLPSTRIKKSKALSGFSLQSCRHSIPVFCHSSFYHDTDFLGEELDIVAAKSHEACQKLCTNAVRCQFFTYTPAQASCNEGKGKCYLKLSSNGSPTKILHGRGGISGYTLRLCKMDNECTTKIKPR
Sequence (P03951 388-625 limits assumed): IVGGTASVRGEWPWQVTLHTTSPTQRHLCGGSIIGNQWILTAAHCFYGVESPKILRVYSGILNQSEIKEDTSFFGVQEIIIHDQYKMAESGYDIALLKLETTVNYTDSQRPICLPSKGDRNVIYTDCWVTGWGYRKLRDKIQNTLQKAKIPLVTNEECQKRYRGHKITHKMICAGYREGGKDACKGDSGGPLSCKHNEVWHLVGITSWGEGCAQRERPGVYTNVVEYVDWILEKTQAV

**Q.** With `NS(=O)(=O)c1ccc(CCNC(=O)NC2CCCCC2)cc1` as the compound, how does the inhibition read?
**A.** The inhibition was 3.22% (inactive).

**Q.** With `Cc1cccc(Cn2cnc3c(N)c(C)c(C)cc32)c1` as the compound, how does the inhibition read?
**A.** The inhibition was -1.66% (inactive).

**Q.** With `CNc1ccc([N+](=O)[O-])cc1C(=O)O` as the compound, how does the inhibition read?
**A.** Its inhibition is -2.33% (inactive).

**Q.** How did the inhibition turn out when `COc1ccc(CN(Cc2ccc(OC)cc2)C(=O)c2cccs2)cc1` was run?
**A.** Its inhibition is 54.2% (active).

**Q.** Which inhibition does the source give for `COc1ccccc1OCC(=O)OCn1c(SC)nnc(C)c1=O` here?
**A.** The inhibition was 5.82% (inactive).

**Q.** For `Cc1cccc2c1N(CCOc1ccccc1)C(=O)C2=O`, which inhibition is on record?
**A.** The inhibition was 1.94% (inactive).

**Q.** For `CCOC(=O)c1ccccc1NC(=S)N1CCC(C(N)=O)CC1`, which inhibition is on record?
**A.** Its inhibition is -1.65% (inactive).

**Q.** For `COc1ccccc1CN(C)c1nnnn1-c1ccccc1`, which inhibition is on record?
**A.** The inhibition was -0.22% (inactive).

**Q.** Which inhibition does the source give for `CC1=NN(/C(=N\c2nnc(C)s2)Nc2ccccc2)[C@H](c2ccc(C)cc2)S1` here?
**A.** Its inhibition is 0.56% (inactive).

**Q.** `CCOc1ccc(/C=C2\SC(=S)N(NC(=O)c3ccncc3)C2=O)cc1OC` was tested. Which inhibition did it give?
**A.** Its inhibition is 6.9% (inactive).

**Q.** For `CCCCOc1ccc(C(=O)N/C(=C/C=C/c2ccccc2)C(=O)N2CCOCC2)cc1`, which inhibition is on record?
**A.** The inhibition was 5.26% (inactive).

**Q.** For `COc1cccc(N2C(=O)CC(N3CCc4ccccc4C3)C2=O)c1` (stereo unspecified), which inhibition is on record?
**A.** Its inhibition is -2.99% (inactive).

**Q.** With `CCc1cccc(CC)c1NC(=S)Nc1ccc2cn[nH]c2c1` as the compound, how does the inhibition read?
**A.** Its inhibition is 0.17% (inactive).

**Q.** For `O=C(NCc1cccnc1)Nc1cccc(NC(=O)NCc2cccnc2)c1F`, which inhibition is on record?
**A.** The inhibition was -0.25% (inactive).

**Q.** For `O=C(CC(NC(=O)c1ccccc1)c1ccccc1)Nc1ccc(F)c(F)c1` (stereo unspecified), which inhibition is on record?
**A.** The inhibition was -2.03% (inactive).

**Q.** For `COc1cc2[nH]c(=O)n(Cc3ccc(C(=O)NC4CCN(Cc5ccccc5)CC4)cc3)c(=O)c2cc1OC`, which inhibition is on record?
**A.** Its inhibition is -5.4% (inactive).

**Q.** With `C#CCNc1ccc(C(=O)OCC)cc1` as the compound, how does the inhibition read?
**A.** The inhibition was 0.47% (inactive).

**Q.** `Cc1noc(C)c1S(=O)(=O)N1CCCC(C(=O)Nc2nccs2)C1` (stereo unspecified) was tested. Which inhibition did it give?
**A.** The inhibition was 1.07% (inactive).

**Q.** How did the inhibition turn out when `Cc1ccccc1Cn1c2ccccc2c2cnn(CC(=O)NCc3ccco3)c(=O)c21` was run?
**A.** The inhibition was -0.28% (inactive).

**Q.** Which inhibition does the source give for `O=S(=O)(NC(=S)Nc1ccccc1)c1ccc(F)cc1` here?
**A.** Its inhibition is 4.03% (inactive).

**Q.** How did the inhibition turn out when `CCCCCC(=O)Nc1ccc(S(=O)(=O)Nc2ccc(Cl)nn2)cc1` was run?
**A.** Its inhibition is -12.1% (inactive).

— PubChem BioAssay AID798 (PCMD, 2007)
